In PubChem BioAssay (NCI) one finds growth data, which are given here for eight compounds.

About 83,000 compounds went through this panel and 20% of them were active in at least one assay; those are over-represented in the sample as a whole.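 Percent growth is the endpoint: 0 to 100 indicates growth inhibition (40 means 60% inhibition), 0 means no net growth, and negative values indicate cell death.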 A number with no mark means an inactive call. Active and inactive are the calls of the source. The calls were made as follows: active = growth percent below 10; inactive = the rest.

What all share (assay): NCI-60 one-dose screen, 48 h (100 = growth as untreated, 0 = no growth, -100 = all killed)
Conditions in all cases: 10 µM unless noted

Assay [1] has as its system MOLT-4 leukemia.
Assay [2] relates to SR leukemia.
Assay [3] deals with RPMI-8226 leukemia.
In assay [4] the test system is OVCAR-8 ovarian.
Assay [5] relates to OVCAR-5 ovarian.
Assay [6] relates to SK-OV-3 ovarian.
In assay [7] the test system is IGROV1 ovarian.
In assay [8] the test system is OVCAR-3 ovarian.
Assay [9] deals with HS 578T breast.
For assay [10], the system named is NCI/ADR-RES ovarian.
Assay [11] concerns T-47D breast.
The subject of assay [12] is BT-549 breast.
Assay [13] has as its system MDA-MB-435 melanoma.
Assay [14] deals with SW-620 colon.
The test system of assay [15] is HCT-116 colon.
For assay [16], the system named is HCC-2998 colon.
Assay [17] relates to KM12 colon.
In assay [18] the test system is OVCAR-4 ovarian.
Assay [19] deals with MCF7 breast.

In the case of `Cn1cc(C=O)c2nccnc21`, the growth is 101% in [1]; 105% in [2]; 103% in assay [3]; 104% in assay [4]; 120% in assay [5]; 101% in [6]. Besides, the growth in assay [7] is 122%; in [8], 125%; in assay [9] it was 100%; in [10], 105%; in [11], 104%; in assay [12] it was 151%. For the same compound, the growth was 106% in assay [13]; 110% in assay [14]; 116% in assay [15]; 109% in assay [16]; 119% in assay [17].
On to `COc1cc2c(cc1OCc1ccccc1)C(CC(C)C)=[N+](C)CC2`, for which the growth in [1] was 91.8%; in [2], 89.9%; in [3], 56.4%; in assay [4] it was 73.5%; in assay [5], 93%; in [18] it was 71.5%. In addition, the growth in assay [6] was 93.1%; in [8] it was 65.7%; in assay [9], 83.1%; in [10], 101%; in assay [11], 58.4%; in [12], 44%. The growth is 96.6% in assay [13]; 93.7% in [14]; 73.4% in assay [19]; 85.2% in assay [15]; 79% in assay [16]; 78.8% in [17].
With `c1ccc(COc2ccc3[nH]cc(CCN(Cc4ccccc4)Cc4ccccc4)c3c2)cc1`, the growth is 70.7% in [1]; 69.5% in assay [2]; 74.9% in assay [3]; 98.1% in assay [4]; 95.4% in [18]; 91.2% in assay [6]. Further, the growth in assay [7] is 90.7%; in assay [8], 96.7%; in [9] it was 99.5%; in [10], 91.4%; in assay [11], 62.9%; in [12], 103%. Besides, the growth in [13] is 102%; in assay [14], 90.5%; in assay [19], 79.3%; in [15], 60.3%; in assay [16], 99.7%; in [17], 88%.
Take `CCCCCCCCCCCCCC[P+](CCCCCC)(CCCCCC)CCCCCC`: the growth was 51.6% in assay [1]; 62.4% in [2]; 59.4% in assay [3]; -79.9% (active) in [4]; -7.29% (active) in [5]; -91.8% (active) in assay [18]. Also, the growth in assay [6] is -3.34% (active); in [8] it was -100% (active); in [9], -35.8% (active); in [10], -10.5% (active); in assay [11] it was -14.8% (active); in assay [13], -81% (active). Also, the growth in [14] was -86.3% (active); in assay [19] it was -51.8% (active); in assay [15], -70.8% (active); in assay [16], -24.4% (active); in [17], -100% (active).
For the compound `CCOC(=O)[C@@H](C)C[C@H](Cc1ccccc1)NC(=O)c1csc([C@@H](C[C@H](C(C)C)N(C)C(=O)CNC(=O)[C@H]2CCCCN2C)OC(C)=O)n1`, the growth in assay [1] is 19.7%; in [3], 15.4%; in assay [4], 9.59% (active); in [5], 32.1%; in [18], 46.4%; in assay [6] it was 21.9%. For the same compound, the growth in assay [7] was 33.4%; in assay [8] it was -17.4% (active); in assay [9] it was 3.01% (active); in [10], 74.7%; in assay [11], 47.5%; in assay [12], 30.9%. Further, the growth in assay [13] is -63.8% (active); in assay [14] it was 24.5%; in assay [19], 17.9%; in [15], 3.7% (active); in assay [16], 8.98% (active); in [17] it was 12%.
As to `COC(=O)[C@H](Cc1ccccc1)NC(=O)c1csc([C@@H](C[C@H](C(C)C)N(C)C(=O)[C@@H](NC(=O)[C@H]2CCCN2C)C2CC2)OC(C)=O)n1`, the growth in assay [1] was 5.46% (active); in [3], 10.9%; in assay [4], 27.3%; in [5] it was 36.1%; in assay [18] it was 59.5%; in assay [6], 52.8%. In addition, the growth in assay [7] was 39.1%; in [8] it was -3.48% (active); in [9], 14.6%; in assay [10], 53.3%; in assay [11], 54.5%; in assay [12], 20.6%. Also, the growth in [13] is -31.2% (active); in [14], 24.5%; in assay [19], 20.4%; in [15] it was -2.44% (active); in assay [16], 27.8%; in [17] it was 12.6%.
For the compound `CC1[C@H](C)OC(=O)CC(O)CC(O)CC(O)CCC(O)C(O)C[C@]2(O)CC(O)C(C(=O)O)C(CC(OC3O[C@H](C)[C@@H](O)[C@H](N)[C@@H]3O)/C=C/C=C/C=C/C=C/CC/C=C/C=C/[C@H](C)[C@H]1O)O2` (some centres not stated), the growth in assay [1] was 122%; in [3] it was 106%; in assay [4], 92%; in [5], 95.4%; in [18], 102%; in assay [6] it was 110%. Besides, the growth in [7] was 101%; in assay [8] it was 109%; in assay [9] it was 97%; in [10] it was 93.2%; in assay [11] it was 108%; in assay [12], 105%. For the same compound, the growth in [13] was 102%; in assay [14] it was 99.5%; in assay [19] it was 104%; in assay [15], 97%; in assay [16] it was 103%; in assay [17], 106%.
In the case of `CC(=O)Nc1nc2c(s1)CC[C@@]1(C)C2=CC[C@H]2[C@@H]3CC[C@H](O)[C@@]3(C)CC[C@@H]21`, the growth in assay [1] is 50.8%; in assay [3] it was 34.1%; in assay [4], 80%; in [5], 92.3%; in [18], 87.4%; in [6], 81.9%. Also, the growth in assay [7] was 64.3%; in [8] it was 13.7%; in assay [9], 60.5%; in [10], 45.5%; in [11], 82%; in assay [12], 42.6%. The growth in [13] is 5.93% (active); in assay [14] it was 44.8%; in assay [19] it was 24.6%; in assay [15], 30.3%; in assay [16] it was 96%; in assay [17] it was 49.4%.
